VACV E9 pol inh = vaccinia E9 polymerase processive synthesis inhibition | actives 0.94% (n = 46,000) | in vitro processive DNA synthesis, absorbance read-out; stronger effect = lower value | AID 493162 | normalized absorbance, % (no concentration beside the values); in the data active = normalized absorbance mostly below about 85%, no sharp cut-off; inactive = mostly above about 86%
Active calls of the source: *. Many of the other results were omitted from the sample, so hits are more common in it than they were.

SMILES | VACV E9 pol inh
Cc1[nH]n(-c2ccccc2)c(=O)c1C=Nc1cccc(N)c1 | 99.8
O=C(SC1=NCCc2ccccc21)c1ccccc1 | 96.7
Oc1c(Cl)cc(Cl)cc1C(O)(C(F)(F)F)C(F)(F)F | 83.7*
CNN1C(=O)c2cccc3cccc(c23)C1=O | 63.6*
CCN1CCN(C(=O)NC(C(=O)NC2C(=O)N3C(C(=O)O)=C(CSc4nnnn4C)CSC23)c2ccc(O)cc2)C(=O)C1=O (configuration not stated) | 102.3
O=C(NC1CCCCC1)C1c2ccccc2C(=O)N2CCc3ccccc3C12 (configuration not stated) | 99.5
CCOC(=O)C(C)n1nc(C)c2sc3ccccc3c2c1=O (configuration not stated) | 92.2
O=C(COC(=O)c1ccc(Br)cn1)c1ccccc1 | 104.8
N#C/C(C(=O)Nc1cc(C(F)(F)F)ccc1Cl)=C1\CCCN1 | 104.0
Oc1ccc(N=Cc2ccccc2)cc1-c1nc2ccccc2s1 | 83.7*
O=C(O)c1cccc(N2C(=O)CCC2=O)c1 | 100.6
NC(=O)C1CCN(Cn2nnc3ccccc32)CC1 | 98.5
Cn1c(CCNC(=O)c2ccccc2)nc2ccccc21 | 99.2
COC(=O)c1ccc(OCC2c3cc(OC)c(OC)cc3CCN2C(=O)c2ccccc2)cc1 (configuration not stated) | 100.7
Nc1ccc2nc(CCC(=O)O)[nH]c2c1 | 101.2
Cc1cc(C)n2nc(Cc3ccccc3)nc2n1 | 95.8
O=C(O)/C=C\C(=O)Nc1ccccc1C(=O)O | 100.3
NC(CSCc1oc(-c2ccccc2)cc1C(=O)O)C(=O)O (configuration not stated) | 77.4*
N=C(N)c1cccc(NC(=O)Nc2cccc(C(=N)N)c2)c1 | 77.1*
O=C(O)CCC(=O)Nc1cccc(F)c1 | 101.1
CCC(N=c1cc(-c2ccc(OC)cc2)oc2ccc(C)cc12)C(=O)O (configuration not stated) | 97.9
CN1CCN(c2ccc(Nc3ccnc4cc(Cl)ccc34)cc2Cl)CC1 | 100.3
O=c1c2ccccc2nc(SCc2ccccc2F)n1CCc1ccccc1 | 99.9
CN1/C(=C/C=C/c2oc3ccccc3[n+]2C)Oc2ccccc21 | 89.0*
N#Cc1ccc(CSc2nc(-c3cccs3)c3c(c2C(=O)O)CCCC3)cc1 | 99.6
SMILES | VACV E9 pol inh
O=C(O)c1cc(C=Nc2ccc(S(=O)(=O)NC3NC=CS3)cc2)c2c(c1)COCO2 (configuration not stated) | 51.8*
Cc1[nH]n(-c2ccccc2)c(=O)c1Sc1ccc(Cl)cc1 | 100.1
O=C(NC1CCCc2ccccc21)C1CCN(S(=O)(=O)c2cccs2)CC1 (configuration not stated) | 101.5
Cc1ccc(C2=C/C(=C\c3ccccc3C)C(=O)O2)cc1 | 100.3
O=C(/C=C\c1ccc2c(c1)OCO2)OCn1nnc2ccccc2c1=O | 105.6
Cc1cccc2sc(NN)nc12 | 61.1*
Cc1ccc(C(=O)Nc2nnc(-c3ccccc3)s2)cc1 | 100.5
c1ccc(-c2nc3cc(NCc4cccnc4)ccc3o2)cc1 | 100.2
c1ccc2c(c1)CCN(c1nc3cc4c(cc3s1)OCO4)C2 | 101.6
COC(=O)c1ccccc1NC(=O)/C=C/c1ccc(-c2ccccc2)o1 | 105.2
O=C(NC(=O)c1cn2cc(C(F)(F)F)cc(Cl)c2n1)Nc1ccc(Cl)cc1 | 108.0
COC(=O)[C@@]1(C)CCCC2(C)c3ccc(C(C)C)cc3CCC21 (some centres not stated) | 100.0
c1ccc2c(c1)NC(c1ccncc1)n1c-2nc2ccccc21 (configuration not stated) | 100.8
CN(C)N1C(=O)c2cccc3cccc(c23)C1=O | 88.5
CNC(=O)COC(=O)c1cccnc1Cl | 100.6
O=C(OCCO)c1cccc2c1-c1ccccc1C2=O | 73.9*
O=C1NC(=O)C(=Cc2cccc3ccccc23)C(=O)N1 | 87.6
COc1ccc2c(c1)c(-c1csc(N)n1)c(C)n2C | 102.8
c1ccc(CNc2ccc3c(ccc4c5ccccc5[nH]c34)n2)cc1 | 54.1*
CCN(CC)C(=O)c1cc2c(s1)-c1c(C)cccc1OC2 | 100.9
COc1ccc(/C=C/C(=O)Nc2nnc(-c3ccccc3)s2)cc1OC | 98.9
Cc1cc2ccccc2c(N=Cc2cc(Br)cc(Br)c2O)c1C#N | 80.6
CCN(CC)CCCNc1nc2cc(OC)c(OC)cc2c2nc(-c3ccccc3)nn12 | 33.7*
O=C(O)c1ccc(/C=N/N2C(=O)c3cccc4cccc(c34)C2=O)cc1 | 101.7
Cc1cc(=O)oc2c(CN(C)C)c(O)ccc12 | 102.9
SMILES | VACV E9 pol inh
Cc1cc(OC(C)C)c2c3c(c(=O)oc2c1)CCCC3 | 103.9
Cc1ccc2nc(NC(=O)CNc3ccc(F)cc3)sc2c1 | 98.8
Cc1cccn2cc(-c3ccc(Cl)cc3)cc12 | 100.0
NS(=O)(=O)c1ccc(NC(=O)CCC2COc3ccccc3O2)cc1 (configuration not stated) | 104.4
c1cncc(-c2nnc(-c3cccnc3)nn2)c1 | 101.5
CCOC(=O)C1CCCN(C(=O)CSc2ccc(Cl)cc2)C1 (configuration not stated) | 102.1
NNc1nc2ccccc2s1 | 77.7*

From PubChem
